Experimental data published in PubChem BioAssay AID492996 (Johns Hopkins Ion Channel Center, 2010).
Potency and affinity values are given separately. The source made the active and inactive calls.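 How the source made its calls: active means peak inhibition of the TRPC4 channel signal over 30% at some dose, with a fitted dose response curve; inactive means no inhibition or no dose response curve.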

Target: Short transient receptor potential channel 4 (Mus musculus) (UniProt Q9QUQ5)
Assay: mouse TRPC4 block via Gq-coupled stimulation – cell-based, acetylcholine stimulus, HEK293 TRPC4, Fluo-4, SAR follow-up (AID 492996)
Conditions: HEK293 TRPC4 cells, ACh-evoked Fluo-4 calcium flux; series mostly up to 20 µM

Chain of Short transient receptor potential channel 4 (Mus musculus) (Q9QUQ5 whole entry, looked up): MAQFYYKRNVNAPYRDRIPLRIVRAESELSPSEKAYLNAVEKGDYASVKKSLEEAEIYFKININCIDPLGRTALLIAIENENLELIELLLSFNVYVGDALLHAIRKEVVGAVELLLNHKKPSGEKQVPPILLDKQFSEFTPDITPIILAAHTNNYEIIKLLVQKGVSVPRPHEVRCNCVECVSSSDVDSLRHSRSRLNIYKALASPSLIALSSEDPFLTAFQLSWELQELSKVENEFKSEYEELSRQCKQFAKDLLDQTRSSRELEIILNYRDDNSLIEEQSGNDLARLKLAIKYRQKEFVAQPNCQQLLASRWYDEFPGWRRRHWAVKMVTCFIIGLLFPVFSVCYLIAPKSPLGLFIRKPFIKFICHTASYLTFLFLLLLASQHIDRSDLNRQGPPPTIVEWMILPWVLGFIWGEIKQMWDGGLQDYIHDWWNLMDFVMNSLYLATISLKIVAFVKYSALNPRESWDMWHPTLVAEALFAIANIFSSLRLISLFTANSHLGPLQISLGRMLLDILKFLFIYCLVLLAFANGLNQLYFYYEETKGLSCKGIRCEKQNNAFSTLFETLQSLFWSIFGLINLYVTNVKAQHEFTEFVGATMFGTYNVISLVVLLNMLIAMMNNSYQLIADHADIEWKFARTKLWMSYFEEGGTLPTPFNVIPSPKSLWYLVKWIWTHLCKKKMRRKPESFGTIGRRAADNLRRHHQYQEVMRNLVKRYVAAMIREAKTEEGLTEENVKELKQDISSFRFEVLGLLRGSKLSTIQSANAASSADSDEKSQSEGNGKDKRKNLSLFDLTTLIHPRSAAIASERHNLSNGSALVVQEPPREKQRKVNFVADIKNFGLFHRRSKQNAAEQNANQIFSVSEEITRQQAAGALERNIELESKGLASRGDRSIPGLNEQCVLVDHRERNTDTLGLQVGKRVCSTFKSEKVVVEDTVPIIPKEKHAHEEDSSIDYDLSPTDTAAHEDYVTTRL

outcome, inactive:
Cc1cc(N2CCCCCC2)nc2ccc(F)cc12, Cc1cc(N(C)CCN(C)C)nc2ccccc12, Cc1cc(N2CCOc3ccccc32)nc2ccccc12, FC(F)(F)c1cc(N2CCCCCC2)nc2ccccc12, Cc1cc(N2CCOCC2)nc2ccccc12, COc1ccccc1N1CCN(c2cc(C)c3ccccc3n2)CC1, Cc1cc(N2CCC(N3CCOCC3)CC2)nc2ccccc12, Cc1cc(N2CCN(CC3CCCO3)CC2)nc2ccccc12 (stereo unspecified), CCc1ccc2nc(N3CCCCCC3)cc(C)c2c1, Cc1cc(N2CCN(c3ccccc3C#N)CC2)nc2ccccc12, COc1ccc(N2CCN(c3cc(C)c4ccccc4n3)CC2)cc1, Cc1cc(N2CC(C)CC(C)C2)nc2ccccc12 (stereo unspecified), CCN(CC)c1cc(C)c2ccccc2n1, c1ccc(-c2cc(N3CCCCCC3)nc3ccccc23)cc1, Cc1ccnc(N2CCCCCC2)c1, COCCN(C)c1cc(C)c2ccccc2n1, Cc1ccnc(N2CCCCCC2)n1, Cc1cc(N2CCCC(O)C2)nc2ccccc12 (stereo unspecified), Cc1cc(N2CCN(c3ncccn3)CC2)nc2ccccc12, Cc1ccc2nc(N3CCCCCC3)cc(C)c2c1, Cc1cc(N2CCCCCC2)nc2c(C)cccc12
